In PubChem BioAssay AID1851 (National Center for Advancing Translational Sciences (NCATS), 2009):
The whole screen tested about 16,000 compounds, of which about 4,000 (25%) were called active. Not shown: some 26% with an inconclusive outcome. Calls come from the whole dose curve; as a rule, active = well fitted curve in the direction sought with a large enough effect; inconclusive = small, poorly fitted or top-dose-only effect, or effect the other way; inactive = no such curve, though single readings can be large or run the other way. A selection follows. Numbered stars: 1 amine (or outer) side, 2 acyl side, 3 side chain; on linkers, the order of the positions; unused ones are H or OH. Bridge positions count the residues as written; N and C are the ends. Square brackets hold non-standard residues; d marks the D form. Peptide text beside a SMILES is read from it. I, II: the chains in the order shown. Actinocin(9to1) = Cc1c2oc3c(C)ccc(C(=O)[*:1])c3nc-2c(C(=O)[*:2])c(N)c1=O; aThr = C[C@H](O)[C@H](N)C(=O)O; NMeV = CN[C@H](C(=O)O)C(C)C; Sar = CNCC(=O)O

Target: Cytochrome P450 2C9 (Homo sapiens) (UniProt P11712)
Test: Cytochrome panel assay with activity outcomes
Conditions: recombinant CYP, pro-luciferin dealkylation, luminescence, p450-cyp2c9; series mostly up to 57.1 µM; activity, negative = inhibition: at the top concentration
% is set by controls: 0 for no effect and ±100 for the full control effect.

Chain of Cytochrome P450 2C9 (Homo sapiens) (P11712 whole entry, looked up): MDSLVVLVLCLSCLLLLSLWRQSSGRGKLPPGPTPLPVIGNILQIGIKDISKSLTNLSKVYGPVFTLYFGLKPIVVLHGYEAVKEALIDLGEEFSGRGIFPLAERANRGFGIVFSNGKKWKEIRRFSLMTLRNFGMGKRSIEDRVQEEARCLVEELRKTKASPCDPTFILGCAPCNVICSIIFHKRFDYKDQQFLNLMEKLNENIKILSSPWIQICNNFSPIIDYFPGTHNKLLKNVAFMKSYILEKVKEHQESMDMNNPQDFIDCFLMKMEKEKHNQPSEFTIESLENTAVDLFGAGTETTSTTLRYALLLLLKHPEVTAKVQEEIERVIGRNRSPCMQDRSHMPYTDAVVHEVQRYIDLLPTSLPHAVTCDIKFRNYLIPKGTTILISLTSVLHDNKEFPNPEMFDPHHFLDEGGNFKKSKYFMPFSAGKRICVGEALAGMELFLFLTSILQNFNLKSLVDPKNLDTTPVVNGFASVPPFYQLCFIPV

SMILES	AC50	activity, negative = inhibition
COc1cccc(NC(=O)CSc2nnc(CN3CCOCC3)n2C)c1	–	-27.8% (inactive)
Cc1cccc(CNc2ncncc2-c2ccc3c(c2)OCO3)c1	–	-20.1% [at 2.29 µM] (inactive)
Cn1cccc1CC(=O)N/N=C\c1cccs1	–	-23.2% (inactive)
Cc1ccc(NC(=O)c2ccc(NCC3CCCO3)c([N+](=O)[O-])c2)cc1Cl (stereo not given)	1.12 µM (active)	–
COc1ccc(CNc2ncnc3ccc(-c4ccccc4OC)cc23)c(OC)c1	0.398 µM (active)	–
CS(=O)(=O)N1CCC2(CCN(C(=O)Nc3cccc(C#N)c3)CC2)CC1	–	-1.38% (inactive)
COc1ccc(-c2cc(C3CCN(c4ccc(C(C)=O)cc4[N+](=O)[O-])CC3)[nH]n2)cc1	7.94 µM (active)	–
CC(=O)N1CCC2(CC1)CN(c1ccccn1)C2	–	5.68% (inactive)
CO[C@@H]1/C=C\CC(=O)N[C@@H](C)C(=O)OC[C@@H](OC)[C@H](C)/C=C\CC(=O)OC[C@H]1C	–	9.15% [at 11.4 µM] (inactive)
CCCCN1C(=O)NC(NC(=O)c2ccco2)(C(F)(F)F)C1=O (stereo not given)	12.6 µM (active)	–
CCNc1nc(Sc2ccc(C)cc2)cc(C(F)(F)F)n1	25.1 µM (active)	–
O=c1c(-c2ccccc2)nc2cnc(Oc3cccc(Cl)c3)nc2n1C1CC1	0.251 µM (active)	–
Cc1cc(C)cc(C(=O)N(NC(=O)Nc2ccc(Cl)cc2)C(C)(C)C)c1	5.01 µM (active)	–
CN1CCN(c2ncc3ncc(=O)n(-c4ccccc4)c3n2)CC1	–	15.8% (inactive)
O=C(NNS(=O)(=O)c1ccccc1)c1cccnc1	–	2.91% [at 11.4 µM] (inactive)
NC(=O)NC(=O)Nc1ccccc1Cl	–	-29.3% (inactive)
CCOc1ccc(C2=Nn3c(nnc3-c3ccco3)SC2)cc1	2.24 µM (active)	–
Cc1c2oc3c(C)ccc(C(=O)N[C@@H]4C(=O)N[C@@H](C(C)C)C(=O)N5CCC[C@@H]5C(=O)N(C)CC(=O)N(C)[C@@H](C(C)C)C(=O)O[C@H]4C)c3nc-2c(C(=O)N[C@@H]2C(=O)N[C@@H](C(C)C)C(=O)N3CCC[C@@H]3C(=O)N(C)CC(=O)N(C)[C@@H](C(C)C)C(=O)O[C@H]2C)c(N)c1=O (I: [aThr]V[dP][Sar][NMeV] / II: [aThr]V[dP][Sar][NMeV]; ester I:1-I:C, II:1-II:C; linker I:N-II:N via Actinocin(9to1))	–	11.9% (inactive)
CCOC(=O)N1CCC(NC(=O)CCC(=O)N2CC(C)Oc3ccc(C)cc32)CC1 (stereo not given)	–	-19.7% (inactive)
Cc1ccccc1OCCCN1CCCC1	–	-3.29% (inactive)
